Measurements from PubChem BioAssay AID1259421 (Broad Institute, 2018).
Values joined by “and” are separate entries in the source; they are usually repeats but may differ in a detail not shown here. Identical values can stand only once. Hit rate of the full screen: of about 6,400 compounds, about 610 (9.5%) were called active. Rule as the data show it: active = activity change below about -70%; inconclusive = no clear call, values can overlap the other calls; inactive = above that. Only a selection was taken, and actives are over-represented in it overall. The source holds several records for some structures; these can differ, active in one and inactive in another.

Test: Toxoplasma gondii ME49Luc growth in HeLa cells, luciferase, no IFN-y, primary screen (AID 1259421)
Conditions: T. gondii ME49Luc in HeLa, 72 h, stronger effect = lower value, concentration not given here
With `CC[C@]12CCCN3CCc4c(n(c5ccccc45)[C@](O)(C(=O)OC)C1)[C@@H]32` the activity change, negative = inhibition was 8.44% (inactive) and 5.97% (inactive). For `O=C(O)CC(O)(CC(=O)O)C(=O)O`, the activity change, negative = inhibition was -79.3% (active). In the case of `Clc1ccc(CSC(Cn2ccnc2)c2ccc(Cl)cc2Cl)cc1` (configuration not stated), the activity change, negative = inhibition is reported as -80.3% (active) and -86.4% (active). For `CNC(=O)c1ccccc1Nc1cc(Nc2ccc(N3CCOCC3)cc2OC)ncc1C(F)(F)F`, the activity change, negative = inhibition was -46.5% (inactive). For `O=C(O)/C=C/c1ccc(-c2ccc(O)c(C34CC5CC(CC(C5)C3)C4)c2)cc1`, the activity change, negative = inhibition was -96.6% (active). For `CC1=C2C(O)C(=O)OC3CC4C(C)(C)C(=O)C=C[C@]4(C)C(CC1)[C@]23C` (some centres not stated), the activity change, negative = inhibition was 9.55% (inactive). For `Oc1ccc(-c2nc(-c3ccc(F)cc3)c(-c3ccncc3)[nH]2)cc1`, the activity change, negative = inhibition was -91.7% (active) and -92.7% (active). With `COc1ccc2[nH]c(I)c(CCNC(C)=O)c2c1` the activity change, negative = inhibition was 14.7% (inactive) and -1.11% (inactive). With `COc1ccc2cc(-c3nc(-c4ccc(S(C)=O)cc4)[nH]c3-c3ccncc3)ccc2c1` (configuration not stated) the activity change, negative = inhibition was -51.3% (inactive). With `C[C@@H]1C(SC2CN(C3=NCCS3)C2)=C(C(=O)OCOC(=O)C(C)(C)C)N2C(=O)[C@H]([C@@H](C)O)[C@H]12` the activity change, negative = inhibition was 3.05% (inactive). With `Cc1cc(OCc2nnc(SC3CCCC3)n2-c2cccnc2)ccc1-c1ccc(S(C)(=O)=O)cc1` the activity change, negative = inhibition was -79.2% (active). With `O=C(c1ccc(F)cc1)C1CCN(CCCCc2ccccc2)CC1` the activity change, negative = inhibition was 3.6% (inactive) and 8.67% (inactive). In the case of `COc1cc([C@@H]2[C@H]3CO[C@@]4(O)C(=O)[C@@H]2C=C([C@H]2Oc5cc(O)cc(O)c5C(=O)[C@@H]2O)[C@@H]34)ccc1O`, the activity change, negative = inhibition is reported as -0.383% (inactive). In the case of `CC(=O)N1CCN(c2ccc(OCC3CO[C@](Cn4ccnc4)(c4ccc(Cl)cc4Cl)O3)cc2)CC1` (some centres not stated), the activity change, negative = inhibition is reported as -58.1% (inactive). With `O=C(O)c1ccc(-c2ccc3cc(O)c(C45CC6CC(CC(C6)C4)C5)cc3c2)cc1` the activity change, negative = inhibition was -2.82% (inactive). In the case of `COc1ccc(CNC(=O)c2cc(-c3cncc(C)c3)ncc2-c2nccs2)nc1OC`, the activity change, negative = inhibition is reported as 3.2% (inactive). With `CCCCCCCCCCOc1cc2c(=O)c(C(=O)OCC)c[nH]c2cc1OCC` the activity change, negative = inhibition was 30.1% (inactive). For `CC(C)C(NS(=O)(=O)c1ccc(-c2ccc(Br)cc2)cc1)C(=O)O` (configuration not stated), the activity change, negative = inhibition was 9.87% (inactive). With `C=C(NC(=O)C(=C)NC(=O)c1csc(C2=N[C@H]3c4csc(n4)[C@H]4NC(=O)c5csc(n5)[C@H]([C@@](C)(O)[C@@H](C)O)NC(=O)[C@H]5CSC(=N5)/C(=C/C)NC(=O)[C@H]([C@@H](C)O)NC(=O)c5csc(n5)[C@]3(CC2)NC(=O)[C@H](C)NC(=O)C(=C)NC(=O)[C@H](C)NC(=O)[C@H](C(C)CC)N[C@@H]2C=Cc3c([C@H](C)O)cc(nc3[C@H]2O)C(=O)O[C@@H]4C)n1)C(N)=O` (some centres not stated) the activity change, negative = inhibition was -5.27% (inactive). In the case of `Oc1cccc(-c2c3nc(c(-c4cccc(O)c4)c4ccc([nH]4)c(-c4cccc(O)c4)c4nc(c(-c5cccc(O)c5)c5ccc2[nH]5)C=C4)C=C3)c1`, the activity change, negative = inhibition is reported as 8.49% (inactive). With `O=Nc1c(-c2c(O)[nH]c3cc(Br)ccc23)[nH]c2ccccc12` the activity change, negative = inhibition was -87.9% (active). In the case of `COc1cc(O)cc([C@@H]2CC(=O)c3c(O)cc(O[C@@H]4O[C@H](CO)[C@@H](O)[C@H](O)[C@H]4O[C@@H]4O[C@@H](C)[C@H](O)[C@@H](O)[C@H]4O)cc3O2)c1`, the activity change, negative = inhibition is reported as 4.15% (inactive). With `O=c1[nH]c2cc([N+](=O)[O-])c([N+](=O)[O-])cc2[nH]c1=O` the activity change, negative = inhibition was 17.4% (inactive) and 5.82% (inactive) and 4.72% (inactive). With `O=C(O)[C@@H]1C[C@H]2C[C@@H](CCc3nn[nH]n3)CC[C@H]2CN1` the activity change, negative = inhibition was 15.6% (inactive). In the case of `O=C(NCCN1CCOCC1)c1ccc(Cl)cc1`, the activity change, negative = inhibition is reported as -0.363% (inactive). In the case of `CC(=O)NC(Cc1ccccc1)C(=O)O` (configuration not stated), the activity change, negative = inhibition is reported as 20.2% (inactive). With `CC(C)(CO)C(O)C(=O)NCCC(=O)NCCSSCCNC(=O)CCNC(=O)C(O)C(C)(C)CO` (configuration not stated) the activity change, negative = inhibition was 0.59% (inactive). In the case of `CN(Cc1ccccc1)C(=O)C(Cc1ccc2ccccc2c1)NC(=O)C1CCCN1C(=O)Nc1ccccc1[N+](=O)[O-]` (configuration not stated), the activity change, negative = inhibition is reported as 0.794% (inactive). In the case of `COc1c2ccoc2nc2c(OC)c(OCC(O)C(C)(C)O)ccc12` (configuration not stated), the activity change, negative = inhibition is reported as 7.33% (inactive). In the case of `CC1(O)CC(c2nc(-c3ccc4ccc(-c5ccccc5)nc4c3)c3c(N)nccn23)C1` (configuration not stated), the activity change, negative = inhibition is reported as -27.9% (inactive). In the case of `CC1(C)O[C@@H]2CC3C4C[C@H](F)C5=CC(=O)C=C[C@]5(C)[C@@]4(F)[C@@H](O)C[C@]3(C)[C@]2(C(=O)CO)O1` (some centres not stated), the activity change, negative = inhibition is reported as -11.6% (inactive). With `O=C(Nc1ccc(Cl)cc1)Nc1ccc(Cl)c(C(F)(F)F)c1` the activity change, negative = inhibition was -76.9% (active). For `CC[C@]1(O)CC2CN(CCc3c([nH]c4ccccc34)[C@@](C(=O)OC)(c3cc4c(cc3OC)N(C=O)[C@H]3[C@@](O)(C(=O)OC)[C@H](OC(C)=O)[C@]5(CC)C=CCN6CC[C@]43[C@@H]65)C2)C1` (some centres not stated), the activity change, negative = inhibition was -76.5% (active). With `Oc1ccc(Cl)c2cccnc12` the activity change, negative = inhibition was 17.5% (inactive) and 6.79% (inactive). In the case of `O=C(CNC(=O)c1ccc(Cl)cc1)NO`, the activity change, negative = inhibition is reported as 36.3% (inactive). With `OC[C@H]1NC[C@@H](O)[C@@H](O)[C@@H]1O` the activity change, negative = inhibition was 13.1% (inactive). For `NC(Cc1ccccn1)c1ccccc1` (configuration not stated), the activity change, negative = inhibition was 13% (inactive). For `COc1cccc(O)c1O`, the activity change, negative = inhibition was -4.12% (inactive). In the case of `O=C(CCCS)NC1CCN(C(=O)COc2ccc(Cl)cc2Cl)CC1`, the activity change, negative = inhibition is reported as -3% (inactive). In the case of `CCCCCC/C=C\CCCCCCCc1cccc(O)c1C(=O)O`, the activity change, negative = inhibition is reported as 6.32% (inactive). With `CC(C)=CCCC(C)(OC1OC(COC2OC(CO)C(O)C2O)C(O)C(O)C1O)C1CCC2(C)C1C(O)CC1C3(C)CCC(OC4OC(CO)C(O)C(O)C4OC4OC(CO)C(O)C(O)C4O)C(C)(C)C3CCC12C` (configuration not stated) the activity change, negative = inhibition was 4.49% (inactive). With `Cc1cc2c(C(C)C)c(O)c(O)c(C=O)c2c(O)c1-c1c(C)cc2c(C(C)C)c(O)c(O)c(C=O)c2c1O` the activity change, negative = inhibition was -70.8% (active) and -12.6% (inactive). In the case of `C=C1C(=O)CC2CC3OC3(C)CCC3OC3(C)C[C@H](OC(C)=O)C1C2(C)C` (some centres not stated), the activity change, negative = inhibition is reported as -76.2% (active). In the case of `O=C(NCCCl)N(CCCl)[NH2+][O-]`, the activity change, negative = inhibition is reported as -12% (inactive). For `O=C(O)CCc1c(C(=O)O)[nH]c2cc(Cl)cc(Cl)c12`, the activity change, negative = inhibition was 12.5% (inactive). For `C=CC(=O)Nc1cc2c(Nc3ccc(F)c(Cl)c3)ncnc2cc1OCCCN1CCOCC1`, the activity change, negative = inhibition was -41.3% (inactive). In the case of `CO[C@@H]1[C@@H](O[C@@H]2O[C@H](C)[C@@H](O[C@H]3C[C@@](C)(O)[C@H](O)[C@H](C)O3)[C@H](N(C)C)[C@H]2O)[C@@H](CC=O)C[C@@H](C)[C@@H](O[C@H]2CC[C@H](N(C)C)[C@@H](C)O2)/C=C/C=C/C[C@H](C)OC(=O)C[C@H]1O`, the activity change, negative = inhibition is reported as 4.59% (inactive). In the case of `CN1CCN(C2Cc3ccccc3Sc3ccc(Cl)cc32)CC1` (configuration not stated), the activity change, negative = inhibition is reported as 7.98% (inactive). With `COc1ccc(-c2coc3cc(O)ccc3c2=O)c(OC)c1` the activity change, negative = inhibition was 11.6% (inactive). In the case of `CCOC(=O)C12CC1/C(=N/O)c1ccccc1O2` (configuration not stated), the activity change, negative = inhibition is reported as 10.1% (inactive). In the case of `CN1CCN(C2=Nc3cc(F)ccc3Cc3ccccc32)CC1`, the activity change, negative = inhibition is reported as -3.95% (inactive). For `CS(=O)(=O)c1ccc(C(O)[C@H](CF)NC(=O)C(Cl)Cl)cc1` (some centres not stated), the activity change, negative = inhibition was -54.7% (inactive) and -27.8% (inactive).
